{"source": "PubChem BioAssay (NCATS)", "note": "Results filed as inconclusive are left out. More than one record can exist for a structure, and the calls need not agree. Active and inactive are the calls of the source. Calls follow the shape of the dose curve; as a rule, active = well fitted inhibition curve with a large enough effect; inconclusive = small, poorly fitted or top-dose-only effect; inactive = flat fitted curve, though single readings scatter. % is scaled to controls: 0 for no effect and ±100 for the full control effect; potency is read from the fitted curve at half-maximal effect."}
{"test_system": "not listed separately", "assay": "Drug repurposing screens with cells derived from glioblastoma tumor samples (AID 1345199); also: nearly all actives have a fitted effect of over 40% in size", "details": "GBM patient neurospheres viability, ATP luminescence, 48 h; tumour line A", "in_short": "(§1)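 Primary testing used CD133+ neurospheres from four GBM patients, seven concentrations, 48 h exposure and ATP-based viability; confirmation added three slower-growing patient lines.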"}
{"molecule": "CCCOC(=O)c1ccc(O)cc1", "Potency": "35.5 µM (active)"}
{"molecule": "COc1cc(NC(C)CCCN)c2ncccc2c1", "note": "(stereo not given)", "Potency": "10 µM (active)"}
{"molecule": "CCCC(=O)OC[C@@H](OC(=O)CCC)[C@@H](OC(=O)CCC)[C@H](Cn1c2nc(=O)[nH]c(=O)c-2nc2cc(C)c(C)cc21)OC(=O)CCC", "Potency": "8.91 µM (active)"}
{"molecule": "[O-][n+]1ccccc1SSc1cccc[n+]1[O-]", "Potency": "7.08 µM (active)"}
{"test_system": "astro", "assay": "Drug repurposing screens with cells derived from glioblastoma tumor samples (AID 1345199); also: nearly all actives have a fitted effect of over 40% in size", "details": "viability, ATP luminescence, 48 h; series mostly up to 45.9 µM; activity, negative = cell killing: at the top concentration", "in_short": "as §1"}
{"molecule": "O=C(/C=C/c1ccccc1)NCCO", "activity, negative = cell killing": "-22.7% (inactive)"}
{"molecule": "CO[C@@]1(NC(=O)Cc2cccs2)C(=O)N2C(C(=O)O)=C(COC(N)=O)CS[C@@H]21", "Potency": "inactive"}
{"molecule": "Nc1c(CC(=O)O)cccc1C(=O)c1ccc(Br)cc1", "activity, negative = cell killing": "-16.7% (inactive)"}
{"molecule": "O=C(O)Cc1ccc(-c2ccccc2)cc1", "activity, negative = cell killing": "-15% [at 21.2 µM] (inactive)"}
{"molecule": "CC(C(=O)O)c1ccc2c(c1)[nH]c1ccc(Cl)cc12", "note": "(stereo not given)", "activity, negative = cell killing": "-28.9% (inactive)"}
{"molecule": "CCCOC(=O)c1ccc(O)cc1", "Potency": "inactive"}
{"molecule": "CCOC(=O)c1ccccc1O", "Potency": "inactive"}
{"molecule": "COc1cc(NC(C)CCCN)c2ncccc2c1", "note": "(stereo not given)", "activity, negative = cell killing": "-20.2% [at 21.2 µM] (inactive)"}
{"molecule": "CC(=O)c1ccc(OCC(=O)N2CCCCC2)cc1", "activity, negative = cell killing": "-10.9% (inactive)"}
{"molecule": "CCOc1ccc2nc(S(N)(=O)=O)sc2c1", "activity, negative = cell killing": "-14.7% (inactive)"}
{"molecule": "CCCCCCCCCCCCCCCC(=O)OC(C)C", "activity, negative = cell killing": "-14.4% (inactive)"}
